Experimental data as given in PubChem BioAssay AID771 (SRMLSC, 2007).
Hit rate of the full screen: of about 3,300 compounds, about 55 (2%) were called active.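 How the source made its calls: active means growth inhibition above 90%, meaning viable cell count by imaging cut by more than 90% versus vehicle controls; inactive means growth inhibition below 90%.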 The entries come from a sample that favours actives as a whole.

Assay: HT29 colon tumor cell growth inhibition, primary screen, imaging, high content imaging, 48 h, CellTiter-Glo (AID 771);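 on condensed nuclei: condensed means Hoechst nuclear area under control median minus 1.5 SD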
Settings: HCS imaging cell count, at 10 µM, stronger effect = higher value; for condensed nuclei: measured here: percent cells with condensed nuclei
[1] = measured here: ATP CellTiter-Glo viability inhibition

Compound	growth inhibition	condensed nuclei [%]	growth inhibition [1] [%]
c1ccc2c(c1)[nH]c1cnccc12	-8.76% (inactive)	2.05	–
CCOC(=O)[C@@]1(C#N)[C@@H]2C=CC(C(N)=O)=CN2[C@@H](C(N)=O)[C@@H]1c1cccc(Cl)c1	1.36% (inactive)	1.63	-5.1
COCCOC(=O)c1c(N)n(Cc2ccco2)c2nc3ccccc3nc12	-45.9% (inactive)	3.74	-19.7
CC[C@@H](CO)NC(=O)[C@@H]1C=C2c3cccc4c3c(cn4C)C[C@H]2N(C)C1	12.4% (inactive)	0.97	–
CC(C)[C@@]1(NC(=O)[C@@H]2C[C@@H]3c4cccc5[nH]cc(c45)C[C@H]3N(C)C2)O[C@@]2(O)[C@@H]3CCCN3C(=O)[C@H](Cc3ccccc3)N2C1=O	88.7% (inactive)	10.3	–
CN1C[C@H](CNC(=O)OCc2ccccc2)C[C@@H]2c3cccc4c3c(cn4C)C[C@H]21	93.2% (active)	18.1	–
CCOc1ccc(-n2c(O)c(C=NCCN3CCNCC3)c(=O)[nH]c2=O)cc1	46.2% (inactive)	2.45	-8.84
CC1(c2ccccc2)NCCN2C(=O)CSC21 (stereo not given)	-10.3% (inactive)	1.47	-1.15
Cc1ccc(C)c(C2(O)CC(C)N(C)CC2C)c1 (stereo not given)	-0.27% (inactive)	2.34	1.07
COc1ccccc1-n1c(O)c(C=NCCCn2ccnc2)c(=O)[nH]c1=O	-20.9% (inactive)	3.63	8.58
Cc1c2ccncc2c(C)c2c1[nH]c1ccccc12	97% (active)	22.4	–
Nc1c(C(=O)NCc2ccco2)c2nc3ccccc3nc2n1CCN1CCCCC1	96.7% (active)	15.6	86.4
CC1(C)CC(=O)C(C=NCCN2CCN(C(=O)Cc3ccc(F)cc3)CC2)=C(O)C1	44.1% (inactive)	1.29	0.25
Nc1c(C(=O)NCc2ccco2)c2nc3ccccc3nc2n1Cc1ccc(F)cc1	34.1% (inactive)	1.57	32.2
O=C(Nc1ccncc1)c1c(O)c2ccccc2n(Cc2ccccc2)c1=O	-29.4% (inactive)	1.56	-27.2
